# Source: PubChem BioAssay AID588507 (Broad Institute, 2011)
# The source made the active and inactive calls. No rule for the calls is given here.
# Test: compound effect on GFP reporter cells – imaging, dry powder samples, counter-screen for PrP inhibitor project, dose response (AID 588507)
# Conditions: max activity: measured here: maximum activity across titration, at 0.0195 µM; series mostly up to 5 µM
smiles,measurement,value
COc1cc(SC)ccc1C(=O)Nc1nc2ccccc2[nH]1,max activity,451%
same,outcome,inactive
